In the supplement of paper PMC6555819:

What was measured:
Assay in all cases: PBM binding z-score (relative to random genomic background probes); higher = stronger binding; sequences stand for … in GC…GCGATTGACAGCGTAGAATGAAGG
[1] = system: RARb homodimer (NR concentration 270 nM)
In short: (§1)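 Binding z-scores were set against random background probes. The data came from custom Agilent 4×180K protein-binding microarrays carrying double-stranded probes with 34-nt variable regions, incubated 1 h with ligand-free nuclear receptor dimers. Partner-specific antibodies detected binding, and scanned fluorescence was regression-normalized.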

[2] = system: RARg:RXRa (NR concentration 270 nM, RXRa partner concentration 90 nM)
In short: as §1

[3] = system: RARg homodimer (NR concentration 270 nM)
In short: as §1

[4] = system: RXRa DBDmut IVT, anti-RXR (DBD mutation: RXRa K156A/R161A, NR concentration 90 nM)
In short: as §1

[5] = system: RXRa homodimer (NR concentration 180 nM)
In short: as §1

[6] = system: THRa:RXRa (NR concentration 90 nM, RXRa partner concentration 90 nM)
In short: as §1

[7] = system: THRa homodimer (NR concentration 90 nM)
In short: as §1

[8] = system: VDR homodimer (NR concentration 270 nM)
In short: as §1

Sequence | PBM binding z-score [1] | PBM binding z-score [2] | PBM binding z-score [3] | PBM binding z-score [4] | PBM binding z-score [5] | PBM binding z-score [6] | PBM binding z-score [7] | PBM binding z-score [8]
CAAACTAGGTGAAAGGTCAAAGTCGAGCCAACCA | 4.61 | 7.35 | 6.17 | 2.27 | 8.91 | 4.19 | 1.31 | 2.49
TATGCAGGGTCAAAGGCCAGAGTACGAATGTCGA | 3.43 | 5.45 | 4.89 | 2.39 | 6.81 | 3.45 | 0.361 | 2.66
CCTACTGGGCCACGAAAGGTCTTTGATTCAGTGA | 1.03 | 0.285 | 0.261 | -0.372 | 0.067 | 1.06 | -0.141 | -0.432
CCTCAGAGGACAGAAGGTCAGAGCTGTCCGCTTT | 3.51 | 3.95 | 3.91 | 0.625 | 2.1 | 1.95 | -0.0422 | 0.12
CCTACTGGGCCATTCAGAGGTCATTGCTCATATG | 3.78 | 4.44 | 3.16 | 0.998 | 3.47 | 3.03 | 1.28 | 3.65
TTACCAAGGTGCAGGTCGTTGATCCCTCTGTAGA | 0.634 | 0.0227 | -0.225 | 0.43 | 0.481 | 0.675 | 0.0392 | 0.805
TCATATAGGTAAAGGTGATAGTCGAACGATATGA | 0.45 | 0.866 | 0.944 | 0.699 | 1.19 | 0.353 | -0.589 | -0.591
